From PubChem BioAssay (Tox21) come the findings set out here.

Assay [1] is described as follows: qHTS assay to identify small molecule agonists of the vitamin D receptor (VDR) signaling pathway - cell viability counter screen (AID 743224). Further: series mostly up to about 63 µM; on the % scale 0 is the no-effect control and ±100 the full control effect; nearly all actives have a fitted effect of over 50% in size. In short, it runs like this:
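VDR-bla cells, 4 h after plating, exposed to compounds for 16 h at 37C; viability then read in the same wells as CellTiter-Glo luminescence after 30 min at room temperature, following the bla FRET read.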
In general terms: In qHTS, concentration-response curves come from the screen itself.

Assay [2] can be described thus: qHTS assay to identify small molecule antagonists of the vitamin D receptor (VDR) signaling pathway - cell viability counter screen (AID 743225). Further: on the % scale 0 is the no-effect control and ±100 the full control effect; nearly all actives have a fitted effect of over 50% in size. In short, it runs like this:
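Luminescent cell viability (CellTiter-Glo) in VDR-bla HEK 293T cells after 16 h compound exposure at 37C in the presence of 3 nM final 1-alpha,25-dihydroxy vitamin D3.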

Assay [3] is described as follows: qHTS assay to identify small molecule agonists of the NFkB signaling pathway (AID 1159509; active means well fitted curve in the direction sought with a large enough effect in the signal ratio in the repeat runs, not every such curve was filed as active; the % refers to the signal ratio; further: series mostly up to about 61 µM; on the % scale 0 is the no-effect control and ±100 the full control effect). In short, it runs like this: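 ME-180 NFkB-bla, 2,000 cells/well, overnight plating; cpd pinned in DMSO, 5 h 37 C; B/G FRET substrate 1.5 h RT; ex 405, em 460/530 nm.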
Assay [4] is described as follows: qHTS assay to identify small molecule agonists of the NFkB signaling pathway - cell viability counter screen (AID 1159515; calls by dose curve; further: series mostly up to about 61 µM; on the % scale 0 is the no-effect control and ±100 the full control effect; nearly all actives have a fitted effect of over 55% in size). In short, it runs like this: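 NFkB-bla ME-180 cells, 2,000/well, plated overnight at 37 C; compound added for 5 hr at 37 C. Viability read in the same wells as the bla reporter, by CellTiter-Glo luminescence after 30 min at room temperature.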

A short description of assay [5]: qHTS assay to identify small molecule agonists of the endoplasmic reticulum stress response signaling pathway (AID 1159516; active means well fitted activation curve with a large enough effect in the signal ratio in the repeat runs, not every such curve was filed as active; the % refers to the signal ratio; further: on the % scale 0 is the no-effect control and ±100 the full control effect). In short, it runs like this:
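CellSensor ESRE-bla HeLa cells, 1,500 per well, plated overnight, then exposed to compounds for 5 hr at 37 C. Beta-lactamase reporter read with LiveBLAzer B/G FRET substrate after 2 hr at room temperature, 405 nm excitation, 460 and 530 nm emission.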

Assay [6] can be described thus: qHTS assay to identify small molecule agonists of the endoplasmic reticulum stress response signaling pathway - cell viability counter screen (AID 1159517; calls by dose curve;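 further: HeLa cells carrying an ER stress response element beta-lactamase reporter; series mostly up to about 61 µM; on the % scale 0 is the no-effect control and ±100 the full control effect; nearly all actives have a fitted effect of over 50% in size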). In short, it runs like this:
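CellTiter-Glo was added to wells already read for beta-lactamase FRET, and luminescence was recorded 30 min later. Cells: ESRE-bla HeLa, 1,500 per well, compound exposure 5 hr at 37 C.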

The nature of assay [7]: qHTS assay to identify small molecule antagonists of the retinoid-related orphan receptor gamma (ROR-gamma) signaling pathway - cell viability counter screen (AID 1159520). Further: on the % scale 0 is the no-effect control and ±100 the full control effect; nearly all actives have a fitted effect of over 50% in size. In short, it runs like this: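 Tet-on ROR gamma CHO cells (1,000/well) were plated 4 hr, given compounds in DMSO for 2 hr at 37 C, then induced with 1 uM final doxycycline for 16 hr. Viability was read as ATP by CellTiter-Glo luminescence after 30 min.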

The target in assay [8] is Nuclear receptor ROR-gamma (Homo sapiens) (UniProt P51449). The experiment in a line: qHTS assay to identify small molecule antagonists of the retinoid-related orphan receptor gamma (ROR-gamma) signaling pathway (AID 1159521). In short, it runs like this: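 CHO cells expressing RORγ under a TET-on promoter, luciferase under RORE control. Dox 1 uM final, 16 h; compounds added 2 h prior. Luminescence decrease measured.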

Assay [9] is described as follows: qHTS assay to identify small molecule agonists of the AP-1 signaling pathway - cell viability counter screen (AID 1159525; calls by dose curve; further: nearly all actives have a fitted effect of over 55% in size). In short, it runs like this: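 ME-180 AP-1-bla, 2500 cells/well, Opti-MEM + 0.5% dialyzed FBS; overnight 37 °C; cpd 15-pt titration, 5 h 37 °C; CellTiter-Glo 30 min RT; luminescence read; normalised to TOAB and DMSO controls.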
A short description of assay [10]: qHTS assay to identify small molecule agonists of the AP-1 signaling pathway (AID 1159526; calls by dose curve; further: potency means the concentration at half of the fitted maximal effect).
The nature of assay [11]: qHTS assay to identify small molecule agonists of the RXR signaling pathway - cell viability counter screen (AID 1159529). In short, it runs like this: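 Same-well viability check after the LiveBLAzer FRET read: CellTiter-Glo added, luminescence measured after 30 min at room temperature. Reporter HEK 293T cells had been treated with compounds for 16 hr following a 5 hr preincubation.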

Assay [12] can be described thus: qHTS assay to identify small molecule antagonists of the retinoid acid receptor (RAR) signaling pathway - cell viability counter screen (AID 1159551). Further: on the % scale 0 is the no-effect control and ±100 the full control effect; nearly all actives have a fitted effect of over 35% in size. In short, it runs like this:
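C3RL4 RARE-luciferase cells, 1,000/well, incubated overnight, then dosed with compound plus 1 uM retinol (final). After 6 hr at 37 C, viability read by CellTiter-Glo ATP luminescence following 30 min at room temperature.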

Assay [13] is described as follows: qHTS assay to identify small molecule antagonists of the retinoic acid receptor (RAR) signaling pathway (AID 1159552). In short, it runs like this:
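Readout: luciferase luminescence, 30 min post-reagent at RT. Setup: C3RL4 RARE reporter cells, compounds plus retinol 1 uM final, 6 hr incubation at 37 C and 5% CO2.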

Assay [14] can be described thus: qHTS assay to identify small molecule agonists of the retinoic acid receptor (RAR) signaling pathway (AID 1159553). Further: potency means the concentration at half of the fitted maximal effect. In short, it runs like this:
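C3RL4 RARE-luciferase cells were seeded at 1,000/well and grown overnight at 37 C, then exposed to compounds for 6 hr at 37 C, 5% CO2. Luciferase reagent was added and luminescence was read after 30 min at room temperature.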

Assay [15] can be described thus: qHTS assay to identify small molecule antagonists of the estrogen related receptor (ERR) signaling pathway - cell viability counter screen (AID 1224818). Further: series mostly up to about 46 µM; on the % scale 0 is the no-effect control and ±100 the full control effect. In short, it runs like this: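 ERR cells, 2,000 per well, compound added after 6 h and incubated 17.5 h at 37 C. Viability read by CellTiter-Fluor fluorescence after a further 30 min at 37 C.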
Assay [16] can be described thus: qHTS assay to identify small molecule antagonists of the estrogen related receptor signaling pathway with the pleiotropic PPARgamma coactivator (PGC) cell viability counter screen (AID 1224822; further: series mostly up to about 46 µM; on the % scale 0 is the no-effect control and ±100 the full control effect). In short, it runs like this:
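PGC/ERR cells rested 6 h, then compound-treated 17.5 h at 37 C. CellTiter-Fluor added for 30 min at 37 C, viability measured by fluorescence intensity.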

Several values for one entry are separate records, joined by “and”; a condition that tells them apart may be missing. Identical values can stand only once. Inconclusive results are not listed. Values without a mark were called inactive. Activity calls are given as the source filed them. Unless noted, the call rests on the fitted dose curve; in most records, active means well fitted curve in the direction sought with a large enough effect in the repeat runs; inconclusive means weak or mixed curves; inactive means no such curve, though single readings can be large; an effect the other way counts as inactive or inconclusive.

With `O=C1c2ccccc2CCc2ccccc21`, the compound was classed as inactive in [1], in assay [2], in [3], in assay [4], in [5] and in assay [7]. The call in [9], in assay [11], in [12] and in [13] was inactive. Also, the Potency result in assay [6] and in assay [8] was “inactive” throughout. Besides, the Potency in assay [10] is 35.4 µM (active) and 23.9 µM (active).

For the compound `C=C(C)[C@H]1CC=C(C)C(=O)C1`, the compound was called inactive in [1], in assay [2], in assay [3], in assay [4], in assay [5] and in assay [7]. The result in assay [9], in assay [11] and in [12] was inactive. Besides, the Potency entry in [6], in assay [8] and in [10] was “inactive” throughout.

As for `Cc1ccc(C(C)C)c(O)c1`, the result in assay [2], in [3], in [4], in assay [5], in [7] and in assay [9] was inactive. Besides, the compound was classed as inactive in [11], in assay [12] and in assay [13]. For the same compound, the Potency entry in [6], in assay [8], in assay [10] and in assay [14] was “inactive” each time.

In the case of `COCCCN`, the outcome in [1], in assay [2], in assay [3], in assay [4], in assay [5] and in [7] was inactive. The compound was classed as inactive in assay [9] and in assay [12]. Besides, the Potency result in assay [6], in assay [8] and in assay [10] was “inactive” throughout.

In the case of `CCCCCC(=O)O`, the call in [1], in assay [2], in [3], in assay [4], in [5] and in assay [7] was inactive. The call in [9], in assay [11], in assay [12] and in [13] was inactive. In addition, the Potency result in assay [6], in assay [8], in [10] and in [14] was “inactive” each time.

As for `CC(O)CC(C)(C)O` (stereo not given), the compound was classed as inactive in assay [1], in assay [2], in assay [3], in assay [4], in assay [5] and in assay [7]. Moreover, the outcome in [9], in assay [12] and in [13] was inactive. For the same compound, the Potency entry in assay [6], in assay [8], in assay [10] and in assay [14] was “inactive” each time.

`CN1C(=O)CC[C@H]1c1cccnc1`: the compound was classed as inactive in [1], in [2], in assay [3], in assay [4], in assay [5] and in [7]. Also, the outcome in [9], in assay [15] and in assay [16] was inactive. Also, the Potency entry in [6], in [8] and in assay [10] was “inactive” in each case.

`CCc1ccccc1CC`: the outcome in assay [1], in [3], in assay [4], in [5], in [7] and in [9] was inactive. The compound was called inactive in assay [11]. For the same compound, the viability change, negative = cytotoxic in [2] was 4.82% [at 15.1 µM]. Further, the Potency entry in assay [6], in assay [8] and in assay [10] was “inactive” throughout.

Take `O=C(O)/C=C/C(=O)O`: the compound was classed as inactive in [1], in assay [2], in assay [3], in [4], in assay [5] and in assay [7]. Besides, the outcome in assay [9] and in [12] was inactive. The Potency entry in [6], in [8] and in [10] was “inactive” each time.

For the compound `c1ccc(Oc2ccccc2)cc1`, the compound was called inactive in assay [1], in assay [2], in assay [3], in [4], in assay [5] and in [7]. The outcome in assay [9], in assay [11], in assay [12] and in assay [13] was inactive. The Potency result in [6], in [8], in assay [10] and in [14] was “inactive” each time.

In the case of `O=C(O)c1ccccc1C(=O)O`, the compound was classed as inactive in assay [1], in assay [2], in [3], in assay [4], in assay [5] and in assay [7]. In addition, the compound was classed as inactive in assay [9] and in [13]. Also, the Potency entry in assay [6], in [8], in assay [10] and in assay [14] was “inactive” throughout.

Take `CCCCOC(=O)c1ccc(N)cc1`: the outcome in assay [1], in [2], in assay [3], in [4], in [5] and in assay [7] was inactive. Also, the compound was called inactive in assay [9], in assay [11] and in assay [13]. Besides, the Potency entry in assay [6], in assay [8] and in assay [10] was “inactive” each time. Further, the Potency in [14] is 26.9 µM (active) and 21.1 µM (active).

With `CC(C)OP(=O)(CP(=O)(OC(C)C)OC(C)C)OC(C)C`, the call in assay [1], in assay [2], in [3], in assay [4], in assay [5] and in assay [7] was inactive. For the same compound, the call in assay [9], in assay [11] and in assay [12] was inactive. The Potency result in assay [6], in [8] and in assay [10] was “inactive” in each case.

On to `C=C(C)CNCC`, for which the compound was classed as inactive in [1], in assay [2], in [3], in [4], in [5] and in assay [7]. The compound was called inactive in [9], in assay [12] and in assay [13]. The Potency result in assay [6], in assay [8], in [10] and in assay [14] was “inactive” throughout.

Consider `O=C(O)c1cc2ccccc2cc1O`, for which the compound was classed as inactive in assay [1], in assay [2], in assay [3], in [4], in assay [5] and in assay [7]. For the same compound, the result in [9], in [11], in [12] and in assay [13] was inactive. Besides, the Potency entry in assay [6], in assay [8], in assay [10] and in [14] was “inactive” each time.

As for `CCNc1cccc(C)c1`, the compound was classed as inactive in assay [1], in assay [3], in assay [4], in assay [5], in assay [7] and in [9]. The compound was classed as inactive in [11] and in [13]. Besides, the Potency result in assay [6], in [8], in [10] and in assay [14] was “inactive” in each case.
